# Targets with a hit are over-represented here; the source holds about 7,900 in all. About 0.6% of all pairs of compound and target were hits. Values without a mark were called inactive.
# Assays:
# Assay in all cases: log2 fold change, soluble protein after heating vs DMSO (PISA); higher = thermal stabilisation; K562 cells, 10 uM, 30 min; active = over 0.2 and 3.5 SD of the protein, either way, in both replicates (recomputed)
# [1] = compound: Cc1ccc(NC(=O)c2ccc(CN3CC[C@H](N(C)C)C3)c(C(F)(F)F)c2)cc1Nc1nccc(-c2cncnc2)n1 [bafetinib]
# Summary of the method: (§1)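 K562 cells at 2×10^6 cells/mL were given 10 μM compound for 30 min. Aliquots then went through 3 min of heating across 48°C-58°C, were pooled, and were extracted in PBS with 0.5% NP-40 at 4°C, and the supernatant after 21,000xg for 90 min was quantified by TMTpro 16plex LC-MS/MS with channel sums equalised. Thermal stability relative to control samples, from duplicates, is given as log2 fold change.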
# [2] = compound: Cc1cccc(CC(=O)N2CCc3c2ccc(-c2cn(C)c4ncnc(N)c24)c3F)n1
# Summary of the method: as §1
# [3] = compound: Cc1cn(-c2cc(NC(=O)c3ccc(C)c(Nc4nccc(-c5cccnc5)n4)c3)cc(C(F)(F)F)c2)cn1 [nilotinib]
# Summary of the method: as §1
# [4] = compound: Cc1nc(Nc2n[nH]c3c2CN(C(=O)N[C@H](CN(C)C)c2ccccc2)C3(C)C)c2sccc2n1
# Summary of the method: as §1
# [5] = compound: Cc1nc(Nc2ncc(C(=O)Nc3c(C)cccc3Cl)s2)cc(N2CCN(CCO)CC2)n1 [dasatinib]
# Summary of the method: as §1
# [6] = compound: Cc1ncc(-c2ccnc(Nc3ccc(S(C)(=O)=O)cc3)n2)n1C(C)C
# Summary of the method: as §1
# [7] = compound: Cn1cc(-c2ccc3c(c2)CCN3C(=O)Cc2cccc(C(F)(F)F)c2)c2c(N)ncnc21
# Summary of the method: as §1
# [8] = compound: Cn1cc(-c2ccc3nnc(C(F)(F)c4ccc5ncccc5c4)n3n2)cn1
# Summary of the method: as §1
# [9] = compound: Cn1cncc1[C@@](N)(c1ccc(Cl)cc1)c1ccc2c(c1)c(-c1cccc(Cl)c1)cc(=O)n2C [tipifarnib]
# Summary of the method: as §1
# [10] = compound: FC(F)(F)c1ccc(/C=C/c2nc(COc3ccc(CCCCn4ccnn4)cc3)co2)cc1 [mubritinib]
# Summary of the method: as §1
# Sequence of UniProt Q9UDY2 (Q9UDY2 whole entry, looked up): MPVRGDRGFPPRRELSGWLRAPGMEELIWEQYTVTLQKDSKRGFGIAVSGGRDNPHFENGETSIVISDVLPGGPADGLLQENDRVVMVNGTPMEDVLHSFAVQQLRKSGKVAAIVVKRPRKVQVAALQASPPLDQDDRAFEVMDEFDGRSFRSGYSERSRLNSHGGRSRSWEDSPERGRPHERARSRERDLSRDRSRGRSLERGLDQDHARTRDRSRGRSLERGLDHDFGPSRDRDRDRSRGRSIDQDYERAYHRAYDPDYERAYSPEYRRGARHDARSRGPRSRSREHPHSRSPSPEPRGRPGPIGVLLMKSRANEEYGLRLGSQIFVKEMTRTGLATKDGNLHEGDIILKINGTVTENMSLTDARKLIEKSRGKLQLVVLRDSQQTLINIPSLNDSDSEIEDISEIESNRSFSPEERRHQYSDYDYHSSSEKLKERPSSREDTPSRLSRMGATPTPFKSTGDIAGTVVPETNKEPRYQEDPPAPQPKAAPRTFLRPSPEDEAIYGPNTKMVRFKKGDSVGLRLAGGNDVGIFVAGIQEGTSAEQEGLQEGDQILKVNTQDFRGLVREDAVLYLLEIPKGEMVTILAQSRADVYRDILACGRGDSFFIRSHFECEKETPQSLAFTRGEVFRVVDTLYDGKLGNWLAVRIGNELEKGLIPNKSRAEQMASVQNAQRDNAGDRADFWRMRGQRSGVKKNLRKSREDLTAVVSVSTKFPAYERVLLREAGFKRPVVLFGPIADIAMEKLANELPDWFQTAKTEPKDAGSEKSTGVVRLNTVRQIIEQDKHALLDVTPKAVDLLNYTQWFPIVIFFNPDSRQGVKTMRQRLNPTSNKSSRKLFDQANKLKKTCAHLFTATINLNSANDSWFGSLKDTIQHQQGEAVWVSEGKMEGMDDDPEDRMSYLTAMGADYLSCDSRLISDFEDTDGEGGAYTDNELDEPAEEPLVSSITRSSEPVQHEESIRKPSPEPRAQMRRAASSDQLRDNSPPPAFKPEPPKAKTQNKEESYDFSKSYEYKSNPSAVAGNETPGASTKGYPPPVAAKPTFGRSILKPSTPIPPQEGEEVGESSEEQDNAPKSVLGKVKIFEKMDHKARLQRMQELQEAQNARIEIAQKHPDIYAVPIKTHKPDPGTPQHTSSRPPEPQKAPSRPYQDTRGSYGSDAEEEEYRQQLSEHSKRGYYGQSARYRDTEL
# Sequence of UniProt O75494 (O75494 whole entry, looked up): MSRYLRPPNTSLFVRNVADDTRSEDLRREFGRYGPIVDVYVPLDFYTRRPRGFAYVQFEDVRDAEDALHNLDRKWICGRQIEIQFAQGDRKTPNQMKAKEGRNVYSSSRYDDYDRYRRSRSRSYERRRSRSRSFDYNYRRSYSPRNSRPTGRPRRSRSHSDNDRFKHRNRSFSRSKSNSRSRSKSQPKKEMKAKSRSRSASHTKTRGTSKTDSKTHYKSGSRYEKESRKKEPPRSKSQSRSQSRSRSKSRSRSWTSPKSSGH
# Sequence of UniProt Q9ULP9 (Q9ULP9 whole entry, looked up): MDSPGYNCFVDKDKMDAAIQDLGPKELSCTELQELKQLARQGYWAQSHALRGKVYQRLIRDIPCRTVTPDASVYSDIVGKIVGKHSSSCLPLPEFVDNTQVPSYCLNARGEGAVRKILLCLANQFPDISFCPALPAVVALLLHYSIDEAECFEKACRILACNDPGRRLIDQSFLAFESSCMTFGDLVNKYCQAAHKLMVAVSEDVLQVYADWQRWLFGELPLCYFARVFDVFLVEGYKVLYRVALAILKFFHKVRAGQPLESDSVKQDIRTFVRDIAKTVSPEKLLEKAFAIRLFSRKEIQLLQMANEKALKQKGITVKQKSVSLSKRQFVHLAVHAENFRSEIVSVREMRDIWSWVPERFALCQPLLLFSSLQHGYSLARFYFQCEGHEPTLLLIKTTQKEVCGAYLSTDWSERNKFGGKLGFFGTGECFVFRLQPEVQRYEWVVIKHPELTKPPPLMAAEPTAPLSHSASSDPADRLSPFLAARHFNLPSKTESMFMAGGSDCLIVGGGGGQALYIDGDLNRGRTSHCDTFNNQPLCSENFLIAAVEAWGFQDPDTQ
# Sequence of UniProt Q16629 (Q16629 whole entry, looked up): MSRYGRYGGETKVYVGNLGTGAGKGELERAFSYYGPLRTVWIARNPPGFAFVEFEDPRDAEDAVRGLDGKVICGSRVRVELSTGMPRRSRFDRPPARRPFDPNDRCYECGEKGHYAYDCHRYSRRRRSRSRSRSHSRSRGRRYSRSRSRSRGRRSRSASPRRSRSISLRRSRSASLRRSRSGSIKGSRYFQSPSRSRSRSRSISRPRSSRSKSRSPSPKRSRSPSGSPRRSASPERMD
# Sequence of UniProt P50225 (P50225 whole entry, looked up): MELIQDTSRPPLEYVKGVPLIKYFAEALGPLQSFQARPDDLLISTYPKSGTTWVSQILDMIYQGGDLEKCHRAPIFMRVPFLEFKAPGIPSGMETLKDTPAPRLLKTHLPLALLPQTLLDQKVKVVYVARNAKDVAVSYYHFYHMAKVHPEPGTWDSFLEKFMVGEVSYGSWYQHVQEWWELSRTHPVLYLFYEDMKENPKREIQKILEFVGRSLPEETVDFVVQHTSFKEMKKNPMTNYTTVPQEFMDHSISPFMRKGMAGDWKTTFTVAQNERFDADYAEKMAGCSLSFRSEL
# Sequence of UniProt Q8N1S5 (Q8N1S5 whole entry, looked up): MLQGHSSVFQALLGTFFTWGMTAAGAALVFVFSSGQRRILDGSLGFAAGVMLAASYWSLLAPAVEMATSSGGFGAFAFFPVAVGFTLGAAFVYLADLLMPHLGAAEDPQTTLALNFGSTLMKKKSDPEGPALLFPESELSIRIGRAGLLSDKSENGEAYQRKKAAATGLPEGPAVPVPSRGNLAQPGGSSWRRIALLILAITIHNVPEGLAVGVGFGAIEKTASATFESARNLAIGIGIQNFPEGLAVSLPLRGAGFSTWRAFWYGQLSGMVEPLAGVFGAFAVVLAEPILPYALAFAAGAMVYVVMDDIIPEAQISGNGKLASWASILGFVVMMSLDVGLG
# Sequence of UniProt Q86UE8 (Q86UE8 whole entry, looked up): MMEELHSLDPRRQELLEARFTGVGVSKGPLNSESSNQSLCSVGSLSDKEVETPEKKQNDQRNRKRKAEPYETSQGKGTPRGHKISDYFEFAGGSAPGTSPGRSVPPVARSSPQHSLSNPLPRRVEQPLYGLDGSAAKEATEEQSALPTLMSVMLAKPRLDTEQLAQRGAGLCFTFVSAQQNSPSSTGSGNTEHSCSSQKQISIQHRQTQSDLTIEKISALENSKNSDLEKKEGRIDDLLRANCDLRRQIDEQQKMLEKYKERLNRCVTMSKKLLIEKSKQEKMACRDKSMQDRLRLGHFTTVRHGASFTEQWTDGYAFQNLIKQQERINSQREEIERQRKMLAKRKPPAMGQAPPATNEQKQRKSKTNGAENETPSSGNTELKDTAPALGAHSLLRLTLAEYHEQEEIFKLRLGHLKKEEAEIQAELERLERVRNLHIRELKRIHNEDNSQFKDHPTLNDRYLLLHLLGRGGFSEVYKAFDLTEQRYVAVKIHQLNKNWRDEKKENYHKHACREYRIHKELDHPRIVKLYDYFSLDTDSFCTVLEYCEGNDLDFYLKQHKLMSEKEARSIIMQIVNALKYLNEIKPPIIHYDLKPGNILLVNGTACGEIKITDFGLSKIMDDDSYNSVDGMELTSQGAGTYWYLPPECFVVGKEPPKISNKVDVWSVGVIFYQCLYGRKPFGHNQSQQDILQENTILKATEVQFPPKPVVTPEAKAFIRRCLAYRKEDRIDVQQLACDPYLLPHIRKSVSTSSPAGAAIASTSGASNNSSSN
# Sequence of UniProt Q15833 (Q15833 whole entry, looked up): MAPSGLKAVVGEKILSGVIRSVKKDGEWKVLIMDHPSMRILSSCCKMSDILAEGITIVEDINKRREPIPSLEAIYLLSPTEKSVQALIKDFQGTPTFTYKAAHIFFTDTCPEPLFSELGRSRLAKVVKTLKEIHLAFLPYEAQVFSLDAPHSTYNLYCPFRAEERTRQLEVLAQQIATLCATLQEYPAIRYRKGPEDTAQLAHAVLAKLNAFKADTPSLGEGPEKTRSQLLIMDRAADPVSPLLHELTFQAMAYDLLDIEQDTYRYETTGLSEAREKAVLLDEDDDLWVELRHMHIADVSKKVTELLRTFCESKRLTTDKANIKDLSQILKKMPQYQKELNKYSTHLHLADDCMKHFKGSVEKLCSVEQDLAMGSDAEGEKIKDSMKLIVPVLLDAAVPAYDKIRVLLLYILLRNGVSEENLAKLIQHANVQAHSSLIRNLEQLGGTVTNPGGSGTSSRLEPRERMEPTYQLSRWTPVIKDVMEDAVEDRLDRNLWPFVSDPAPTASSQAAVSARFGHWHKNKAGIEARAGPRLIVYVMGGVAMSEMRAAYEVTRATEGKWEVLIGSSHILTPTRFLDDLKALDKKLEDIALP
# Sequence of UniProt O95149 (O95149 whole entry, looked up): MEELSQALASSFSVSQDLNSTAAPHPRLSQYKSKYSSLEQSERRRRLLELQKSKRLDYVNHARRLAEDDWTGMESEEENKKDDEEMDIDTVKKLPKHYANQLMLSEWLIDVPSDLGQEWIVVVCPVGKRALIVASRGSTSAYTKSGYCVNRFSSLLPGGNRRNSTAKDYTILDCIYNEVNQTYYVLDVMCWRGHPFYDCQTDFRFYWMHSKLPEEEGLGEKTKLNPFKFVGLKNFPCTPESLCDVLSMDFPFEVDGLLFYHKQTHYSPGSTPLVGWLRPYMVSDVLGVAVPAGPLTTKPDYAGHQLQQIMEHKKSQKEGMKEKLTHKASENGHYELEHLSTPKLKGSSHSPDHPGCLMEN
# Sequence of UniProt P62318 (P62318 whole entry, looked up): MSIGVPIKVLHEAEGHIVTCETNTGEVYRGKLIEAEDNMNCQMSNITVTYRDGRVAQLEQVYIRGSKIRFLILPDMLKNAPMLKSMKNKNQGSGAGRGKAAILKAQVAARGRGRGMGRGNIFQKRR
# Sequence of UniProt Q9UNL2 (Q9UNL2 whole entry, looked up): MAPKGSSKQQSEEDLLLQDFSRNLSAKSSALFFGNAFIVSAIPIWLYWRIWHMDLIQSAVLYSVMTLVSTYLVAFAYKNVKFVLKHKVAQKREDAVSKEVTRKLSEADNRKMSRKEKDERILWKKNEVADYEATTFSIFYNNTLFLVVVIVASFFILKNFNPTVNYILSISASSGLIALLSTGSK
Target,log2 fold change [1],log2 fold change [2],log2 fold change [3],log2 fold change [4],log2 fold change [5],log2 fold change [6],log2 fold change [7],log2 fold change [8],log2 fold change [9],log2 fold change [10]
SURF2 (UniProt Q15527),-0.103,0.039,0.054,-0.048,-0.02,0.082,-0.012,0.053,0.034,-0.013
SNRPD3 (UniProt P62318),0.013,-0.077,0.034,0.077,0.08,0.107,-0.097,-0.06,0.024,0.011
SRSF10 (UniProt O75494),0.044,-0.1,0.089,-0.079,0.336,0.076,-0.498,-0.173,0.215,-0.089
STAT3 (UniProt P40763),-0.015,-0.003,-0.097,-0.216,-0.141,0.026,-0.027,0.013,-0.172,0.024
SRPRA (UniProt P08240),0.143,0.138,0.066,0.04,-0.105,0.123,0.054,-0.037,-0.141,0.227 (active)
SSR3 isoform 2 (UniProt Q9UNL2),-0.064,0.034,-0.006,0.029,0.006,-0.047,0.107,-0.167,0.084,0.049
TM9SF2 (UniProt Q99805),-0.056,0.008,0.025,-0.072,-0.013,0.041,0.023,0.036,0.009,-0.006
TAMM41 isoform 3 (UniProt Q96BW9),-0.278 (active),-0.041,-0.112,-0.005,-0.108,0.026,0.037,0.028,-0.043,-0.044
SSB (UniProt P05455),-0.022,-0.018,-0.057,-0.125,-0.06,-0.123,-0.048,-0.02,0.051,-0.111
TERF2IP (UniProt Q9NYB0),-0.051,-0.008,-0.006,-0.163,-0.028,-0.128,-0.078,-0.033,0.074,-0.014
TAOK3 (UniProt Q9H2K8),-0.066,0.012,-0.05,0.03,-0.048,-0.048,0.025,-0.009,-0.026,0.018
THADA (UniProt Q6YHU6),0,0.027,-0.068,0.045,-0.15,-0.028,0.098,0.055,-0.1,0.123
TBC1D24 (UniProt Q9ULP9),-0.007,0.049,-0.069,-0.318 (active),-0.15,-0.219,0.098,-0.045,-0.106,0.097
SRSF7 (UniProt Q16629),0.073,-0.055,0.156,-0.642 (active),0.171,0.044,-0.177,-0.126,0.181,-0.128
STXBP2 isoform 3 (UniProt Q15833),0.088,0.096,-0.099,-0.147,-0.131,-0.014,0.073,0.086,-0.086,0.164
STAT6 (UniProt P42226),0.027,0.502 (active),-0.082,-0.181,-0.115,0.155,-0.099,-0.042,-0.164,0.179
TJP2 isoform 7 (UniProt Q9UDY2),0.05,0.149,0.014,-0.207,-0.191,-0.025,0.009,0.014,-0.094,0.002
STXBP5 (UniProt Q5T5C0),-0.032,0.017,0.003,-0.025,-0.06,-0.003,0.021,-0.026,-0.049,-0.021
SULT1A1 (UniProt P50225),-0.067,0.222,-0.072,-0.065,-0.172,-0.002,0.333 (active),0.353 (active),-0.097,-0.069
SMC5 (UniProt Q8IY18),0.02,-0.029,0,-0.095,0.05,0.082,0.006,-0.102,0.032,-0.004
SLC6A6 (UniProt P31641),-0.001,-0.018,0.064,-0.015,-0.069,0.068,-0.011,-0.006,0.002,0.024
SNX6 (UniProt Q9UNH7),-0.132,0.138,-0.214,0.012,-0.176,-0.47 (active),0.094,0.019,-0.045,0.058
SLC39A11 (UniProt Q8N1S5),-0.13,-0.043,-0.028,0.001,0.058,0.248,0.128,0.002,0.048,-0.005
SRP72 (UniProt O76094),0.05,0.048,-0.117,-0.03,-0.186,0.108,-0.052,-0.052,-0.148,-0.036
TACC2 (UniProt O95359),-0.044,0.011,0.027,0.073,0.059,0.008,-0.001,-0.003,0.029,-0.006
SRSF11 (UniProt Q05519),0.071,0.105,-0.024,-1.01 (active),-0.034,-0.001,-0.078,0.015,-0.029,-0.01
SLC38A9 (UniProt Q8NBW4),-0.022,-0.04,0.02,0.05,0.094,-0.081,-0.017,-0.034,0.038,0.046
TK1 (UniProt K7ERV3),-0.03,0.022,-0.108,-0.018,0.018,-0.076,0.176,0.016,0.03,0.037
SNUPN (UniProt O95149),-0.031,0.006,-0.025,-0.009,-0.051,0.018,0.013,-0.054,0.003,0.06
TLK2 isoform 2 (UniProt Q86UE8),-0.051,-0.042,0.006,-0.407 (active),-0.01,0.007,0.046,-0.033,0.01,-0.001

# Source: the supplement of paper PMC10849652
